In PubChem BioAssay (NCATS) one finds Potency data, which are given here for 37 compounds.

Results filed as inconclusive are left out. A call without a number means that no potency is given here. Active and inactive are the calls of the source. Calls follow the shape of the dose curve; as a rule, active = well fitted inhibition curve with a large enough effect; inconclusive = small, poorly fitted or top-dose-only effect; inactive = flat fitted curve, though single readings scatter.
Potency is read from the fitted curve at half-maximal effect.

Sequence of Voltage-gated inwardly rectifying potassium channel KCNH2 (Homo sapiens) (Q12809 whole entry, looked up): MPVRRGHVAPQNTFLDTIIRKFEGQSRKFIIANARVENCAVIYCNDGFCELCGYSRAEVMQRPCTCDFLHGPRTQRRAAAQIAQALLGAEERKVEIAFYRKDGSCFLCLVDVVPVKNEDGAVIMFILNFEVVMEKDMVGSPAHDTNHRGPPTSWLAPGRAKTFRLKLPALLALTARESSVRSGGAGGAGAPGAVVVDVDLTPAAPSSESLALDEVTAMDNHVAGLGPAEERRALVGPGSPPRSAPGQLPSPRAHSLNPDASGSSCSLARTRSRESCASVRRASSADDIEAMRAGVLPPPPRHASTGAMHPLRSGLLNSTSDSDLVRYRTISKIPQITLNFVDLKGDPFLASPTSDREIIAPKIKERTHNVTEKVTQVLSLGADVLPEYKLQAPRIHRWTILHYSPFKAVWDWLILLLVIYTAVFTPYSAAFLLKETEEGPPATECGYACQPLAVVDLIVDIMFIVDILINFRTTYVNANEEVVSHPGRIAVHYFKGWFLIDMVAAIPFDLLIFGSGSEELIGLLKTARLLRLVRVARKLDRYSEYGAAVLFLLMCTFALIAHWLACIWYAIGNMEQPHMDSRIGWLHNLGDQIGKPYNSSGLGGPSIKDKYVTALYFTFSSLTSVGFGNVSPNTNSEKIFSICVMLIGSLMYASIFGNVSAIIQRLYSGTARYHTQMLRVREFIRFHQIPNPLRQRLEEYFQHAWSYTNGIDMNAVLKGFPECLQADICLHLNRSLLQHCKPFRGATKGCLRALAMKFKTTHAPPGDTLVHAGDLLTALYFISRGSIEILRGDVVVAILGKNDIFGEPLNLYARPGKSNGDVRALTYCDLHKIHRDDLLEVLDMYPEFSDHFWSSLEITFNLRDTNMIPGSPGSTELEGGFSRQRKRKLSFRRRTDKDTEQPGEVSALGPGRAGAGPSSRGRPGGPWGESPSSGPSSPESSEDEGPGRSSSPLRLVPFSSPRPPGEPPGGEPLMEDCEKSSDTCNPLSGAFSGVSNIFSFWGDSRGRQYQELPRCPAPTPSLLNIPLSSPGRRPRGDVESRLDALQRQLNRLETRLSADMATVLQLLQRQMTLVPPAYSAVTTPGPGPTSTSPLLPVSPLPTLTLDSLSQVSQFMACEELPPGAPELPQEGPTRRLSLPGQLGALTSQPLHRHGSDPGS

For the assay, the target named is Voltage-gated inwardly rectifying potassium channel KCNH2 (Homo sapiens) (UniProt Q12809). The experiment in a line: qHTS Assay for Small Molecule Inhibitors of the Human hERG Channel Activity (AID 588834).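 Also: lower thallium flux fluorescence means stronger hERG block; nearly all actives have a fitted effect of over 50% in size.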 Particulars: U2OS BacMam hERG, FluxOR thallium flux fluorescence; series mostly up to 46.1 µM. In short, it runs like this:
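hERG-BacMam U2OS, 2000 cells/well; 0.7X FluxOR loading 1 hr RT dark; cpd ~10 min 37 °C; stim buffer; FDSS fluorescence 2 min @ 1 s; AC50 Hill fit.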
On the technique in general: qHTS replaces the single test concentration by a dilution series.
With `C[C@@H](CN1CCC(Cc2ccccc2)CC1)[C@@H](O)c1ccc(O)cc1`, the Potency is 0.631 µM (active).

For `O=Nc1ccc2oc(=O)ccc2c1`, the Potency result was “inactive”.

Take `C[N+](C)(CCCCCC[N+](C)(C)CCCN1C(=O)c2cccc3cccc(c23)C1=O)CCCN1C(=O)c2cccc3cccc(c23)C1=O`: the Potency entry was “inactive”.

With `CCCCCCCCCCCCCCCC(=O)NCC(COP(=O)([O-])OCC[N+](C)(C)C)OCC` (configuration not stated), the Potency result is “inactive”.

`O=S(=O)(c1cccc2c(I)cccc12)N1CCCNCC1`: the Potency was 11.2 µM (active).

For `N.N.O=C(O)C1(C(=O)O)CCC1.[Pt]`, the Potency entry was “inactive”.

`CC(C(=O)O)c1ccc(C(=O)c2ccccc2)s1` (configuration not stated): the Potency result is “inactive”.

For `CC[C@H]1OC(=O)[C@H](C)C(=O)[C@H](C)[C@@H](O[C@@H]2O[C@H](C)C[C@H](N(C)C)[C@H]2O)[C@](C)(OC)C[C@@H](C)C(=O)[C@H](C)[C@H]2N(CCCCn3cnc(-c4cccnc4)c3)C(=O)O[C@]12C`, the Potency entry is “inactive”.

Take `CCCCCCCCCCCCCCCCCC(=O)OC(CC(=O)O)C[N+](C)(C)C` (configuration not stated): the Potency result was “inactive”.

Regarding `O=C(O)c1cc(=O)c2c(Cl)cc(Cl)cc2[nH]1`, the Potency result is “inactive”.

As to `Oc1cc(O)cc(/C=C/c2ccc(O)c(O)c2)c1`, the Potency entry was “inactive”.

In the case of `CO/N=C(\C(=O)N[C@@H]1C(=O)N2C(C(=O)O)=C(COC(C)=O)CS[C@H]12)c1csc(N)n1` (stereo in doubt), the Potency result is “inactive”.

Turning to `CCCCC/C=C\CC(O)/C=C/c1cccc(CC(O)CCCCO)n1` (configuration not stated), the Potency result is “inactive”.

For the compound `CCCn1c(=O)c2[nH]c(-c3ccc(OCC(=O)NCCN)cc3)nc2n(CCC)c1=O`, the Potency result was “inactive”.

Turning to `O=C1O/C(=C/Br)CCC1c1cccc2ccccc12` (configuration not stated), the Potency is 5.62 µM (active).

Consider `Cn1c(=O)c2[nH]c(-c3ccccc3)nc2n(C)c1=O`, for which the Potency entry was “inactive”.

As for `O=C(Nc1cccc(C(=O)Nc2ccc(S(=O)(=O)O)c3cc(S(=O)(=O)O)cc(S(=O)(=O)O)c23)c1)Nc1cccc(C(=O)Nc2ccc(S(=O)(=O)O)c3cc(S(=O)(=O)O)cc(S(=O)(=O)O)c23)c1`, the Potency result is “inactive”.

For the compound `C#CC1(O)CC[C@H]2[C@@H]3CCC4=CCCC[C@@H]4[C@H]3CC[C@@]21C` (some centres not stated), the Potency entry was “inactive”.

`CC(C)NC[C@H](O)COc1cccc2[nH]ccc12`: the Potency result was “inactive”.

Take `O=C(O)[C@@H]1C[C@H](C(=O)O)N1`: the Potency result was “inactive”.

For the compound `NCCCCC(=O)O`, the Potency result was “inactive”.

Take `NC(CCCP(=O)(O)O)C(=O)O` (configuration not stated): the Potency result is “inactive”.

Consider `OC[C@H]1O[C@@H](n2cnc3c(NC4CCCCC4)ncnc32)[C@H](O)[C@@H]1O`, for which the Potency entry is “inactive”.

As for `CC1(C)CCC=[N+]1[O-]`, the Potency result is “inactive”.

In the case of `CC(C(=O)O)c1ccc(C(=O)c2cccs2)cc1` (configuration not stated), the Potency entry is “inactive”.

Turning to `COC(=O)[C@H]1[C@H]2C[C@@H]3c4[nH]c5cc(OC)ccc5c4CCN3C[C@H]2C[C@@H](OC(=O)/C=C/c2cc(OC)c(OC)c(OC)c2)[C@@H]1OC`, the Potency was 7.94 µM (active).

As for `COc1ccccc1CNCCCCCCNCCCCCCCCNCCCCCCNCc1ccccc1OC`, the Potency entry is “inactive”.

`CC(=O)N[C@H](C(=O)O)C(C)(C)SN=O`: the Potency result was “inactive”.

With `C[C@@H](NC(=O)/C(C#N)=C/c1ccc(O)c(O)c1)c1ccccc1`, the Potency entry is “inactive”.

For the compound `N=C(N)SCCc1ccc(CCSC(=N)N)cc1`, the Potency result was “inactive”.

In the case of `Fc1cccc(/C=N/N=C/c2cccc(F)c2)c1`, the Potency entry is “inactive”.

As to `N#C/C(=C\c1ccc(O)c(O)c1)C(=O)NCc1ccccc1`, the Potency is 12.6 µM (active).

Turning to `COc1cc(C(O)CO)ccc1OS(=O)(=O)O` (configuration not stated), the Potency result was “inactive”.

As to `CN(C)C(N)=NCCC[C@H](N)C(=O)O`, the Potency entry was “inactive”.

In the case of `COc1ccccc1N1CCN(CCCCNS(=O)(=O)c2cccc3c(N(C)C)cccc23)CC1`, the Potency was 1.41 µM (active).

Turning to `CC(=O)SCC[N+](C)(C)C`, the Potency result was “inactive”.

In the case of `O=C(O)CC[C@@H](C(=O)O)N1C(=O)c2ccccc2C1=O`, the Potency entry is “inactive”.
